# Results from ChEMBL document CHEMBL1961873, “Compounds: GSK PKIS; Assays: Nanosyn kinase panel” (2012).
# Biological target: Fibroblast growth factor receptor 1 (Homo sapiens) (UniProt P11362);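 further: values are the mean percent inhibition of FGFR1 across replicate measurements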
# Details: at 1 µM
# Fibroblast growth factor receptor 1 (Homo sapiens), sequence (P11362 22-822 limits assumed): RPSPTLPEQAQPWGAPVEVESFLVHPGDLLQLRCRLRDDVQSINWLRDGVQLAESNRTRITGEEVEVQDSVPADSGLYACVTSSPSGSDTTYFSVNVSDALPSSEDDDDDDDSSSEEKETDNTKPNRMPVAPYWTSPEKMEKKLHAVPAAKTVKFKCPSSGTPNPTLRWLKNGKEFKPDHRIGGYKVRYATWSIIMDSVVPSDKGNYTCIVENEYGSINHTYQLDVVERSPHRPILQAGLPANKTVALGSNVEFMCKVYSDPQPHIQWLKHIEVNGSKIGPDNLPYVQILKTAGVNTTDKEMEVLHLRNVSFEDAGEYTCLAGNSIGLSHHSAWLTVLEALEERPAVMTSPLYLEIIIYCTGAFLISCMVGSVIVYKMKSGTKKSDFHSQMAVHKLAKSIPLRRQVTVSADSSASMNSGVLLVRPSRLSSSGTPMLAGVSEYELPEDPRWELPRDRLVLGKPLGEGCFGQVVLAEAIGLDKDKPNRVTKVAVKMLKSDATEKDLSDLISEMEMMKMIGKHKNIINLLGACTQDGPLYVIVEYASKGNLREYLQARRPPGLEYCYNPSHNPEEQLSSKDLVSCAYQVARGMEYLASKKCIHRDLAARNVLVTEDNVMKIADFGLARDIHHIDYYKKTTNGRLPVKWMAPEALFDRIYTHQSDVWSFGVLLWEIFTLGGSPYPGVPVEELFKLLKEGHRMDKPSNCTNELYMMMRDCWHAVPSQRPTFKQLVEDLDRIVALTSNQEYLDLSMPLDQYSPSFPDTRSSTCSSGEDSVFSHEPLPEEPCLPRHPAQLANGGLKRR
row,Compound,inhibition [%]
1,N#Cc1c(NC(=O)c2cccc3ccccc23)sc2c1CCCC2,2.06
2,CCn1c(-c2nonc2N)nc2cnc(Oc3cccc(NC(=O)c4ccc(OCCN5CCOCC5)cc4)c3)cc21,5.99
3,COc1ccccc1Nc1ncc(-c2ccccc2)o1,5.99
4,COc1ccc(COc2ccc(Cc3cnc(N)nc3N)cc2OC)cc1,2.1
5,CS(=O)(=O)Nc1ccc(N/C=C2\C(=O)Nc3ccccc32)cc1,5.82
6,CC1=C(C(=O)Nc2ccc3[nH]ncc3c2)C(c2ccc(Cl)c(Cl)c2)CC(=O)N1 (stereo not drawn),8.25
7,COc1cc2ncn(-c3cc(O[C@@H](C)c4ccccc4Cl)c(C(N)=O)s3)c2cc1OC,17.2
8,NS(=O)(=O)c1cccc(-c2ccc3c(NC(=O)C4CC4)n[nH]c3c2)c1,-2.92
9,Nc1ncnc2occ(-c3ccc(NC(=O)Nc4cccc(C(F)(F)F)c4)cc3)c12,38.2
10,CS(=O)(=O)CCNCc1ccc(-c2ccc3ncnc(Nc4ccc(OCc5cccc(F)c5)c(C(F)(F)F)c4)c3c2)o1,2.33
11,O=C1Nc2ccc(C(=O)c3ccco3)cc2C1=Cc1cc(Cl)c(O)c(Cl)c1,8.23
12,COc1cc2c(cc1Nc1nc(N3CCc4ccccc43)c3cc[nH]c3n1)N(C(=O)CN(C)C)CC2,-1.36
13,CCc1cccc(NC(=O)Nc2ccc(Oc3ccc4nc(NC(=O)OC)[nH]c4c3)cc2)c1,3.26
14,CCN1CCC(CC(=O)Nc2n[nH]c3nc(-c4cccs4)c(Br)cc23)CC1,-1.95
15,Cc1ccc(NC(=O)c2ccnc(N3CCCC3)c2)cc1-c1ccc(C(=O)NCC2CC2)cc1,2.19
16,CCn1c(-c2nonc2N)nc2c(C#CC(C)(C)O)nc(CN3CCCC3)cc21,-2.63
17,COc1cc(C)c(NC(=O)CN(C)C)cc1Nc1nc(Nc2cccc(F)c2C(N)=O)c2cc[nH]c2n1,1.43

# Biological target: Fibroblast growth factor receptor 2 (Homo sapiens) (UniProt P21802);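 further: values are mean percent inhibition of FGFR2 kinase, measured within the GSK Published Kinase Inhibitor Set (PKIS) screening panel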
# Sequence (P21802 22-821 limits assumed): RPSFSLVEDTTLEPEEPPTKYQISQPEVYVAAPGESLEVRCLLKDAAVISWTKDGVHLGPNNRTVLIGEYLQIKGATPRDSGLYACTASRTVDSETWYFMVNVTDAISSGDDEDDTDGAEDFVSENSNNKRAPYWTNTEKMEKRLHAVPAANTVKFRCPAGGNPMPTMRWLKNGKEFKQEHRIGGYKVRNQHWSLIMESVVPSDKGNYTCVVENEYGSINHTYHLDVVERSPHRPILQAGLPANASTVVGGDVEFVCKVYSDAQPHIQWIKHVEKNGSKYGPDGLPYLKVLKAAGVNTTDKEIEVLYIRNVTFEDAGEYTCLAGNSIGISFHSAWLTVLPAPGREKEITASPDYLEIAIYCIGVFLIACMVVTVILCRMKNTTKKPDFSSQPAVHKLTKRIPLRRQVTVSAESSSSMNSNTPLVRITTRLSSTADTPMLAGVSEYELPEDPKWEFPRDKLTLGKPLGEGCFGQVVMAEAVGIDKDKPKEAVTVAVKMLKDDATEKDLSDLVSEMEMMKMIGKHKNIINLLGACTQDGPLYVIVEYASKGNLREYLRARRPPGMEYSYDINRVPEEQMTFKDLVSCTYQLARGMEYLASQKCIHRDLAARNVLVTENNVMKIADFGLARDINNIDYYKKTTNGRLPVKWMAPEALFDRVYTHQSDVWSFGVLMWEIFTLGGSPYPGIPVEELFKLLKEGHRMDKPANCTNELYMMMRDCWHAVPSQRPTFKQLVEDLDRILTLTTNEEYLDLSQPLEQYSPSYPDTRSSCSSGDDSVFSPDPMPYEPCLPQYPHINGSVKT
# Details: at 0.1 µM
row,Compound,inhibition [%]
1,Nc1nc(-c2ccccn2)c(-c2ccc3ncccc3n2)s1,3.92
2,Fc1cccc(COc2ccc(Nc3ncnc4cc(-c5ccc[nH]5)sc34)cc2Cl)c1,-1.83
3,COc1cccc(-n2ncc3c(N/N=C/c4cccc(F)c4)ncnc32)c1,-3.24
4,CCn1c(-c2nonc2N)nc2c(C#CC(C)(C)O)nc(OC[C@@H](N)c3ccccc3)cc21,-3.01
5,COc1ccc(-c2coc3ncnc(N)c23)cc1,3.85
6,Cc1cccc(-c2n[nH]cc2-c2ccc3ncccc3n2)n1,0.62
7,Nc1ncnc2occ(-c3ccc(NC(=O)Nc4cc(C(F)(F)F)cc(C(F)(F)F)c4)cc3)c12,23.3
8,[O-][S+]1CCN(Cc2ccc(-c3ccc4ncnc(Nc5ccc(OCc6ccccc6)c(F)c5)c4c3)o2)CC1,1.34
9,Nc1nc(-c2ccc3c(c2)C(=Cc2cc(Br)c(O)c(Br)c2)C(=O)N3)cs1,-1.12
10,CC1=C(C(=O)Nc2ccc3[nH]ncc3c2)C(c2ccc3ccccc3c2)CC(=O)N1 (stereo not drawn),5.6
11,CS(=O)(=O)CCNCc1ccc(-c2ccc3ncnc(Nc4ccc(OCc5ccccc5)c(Cl)c4)c3c2)o1,0.57
12,c1cnn2ncc(-c3ccnc(Nc4ccc5c(c4)OCCO5)n3)c2c1,6.35
13,CN1CCC(C(=O)Nc2n[nH]c3nnc(-c4ccccc4)cc23)CC1,5.82
14,Cn1cc(C=C2C(=O)Nc3cccnc32)c2ccccc21,9.78
15,Cc1nnc(-c2ccc(C)c(-c3ccc(C(=O)Nc4cccc(C#N)c4)cc3)c2)o1,1.7
16,CNC(=O)c1cncc(/C=C/c2c(Cl)cccc2Cl)c1,3.82
17,N#Cc1c(NC(=O)c2cccc3ccccc23)sc2c1CCCC2,1.68
18,CCn1c(-c2nonc2N)nc2cnc(Oc3cccc(NC(=O)c4ccc(OCCN5CCOCC5)cc4)c3)cc21,4.83
19,COc1ccccc1Nc1ncc(-c2ccccc2)o1,6.35
20,COc1ccc(COc2ccc(Cc3cnc(N)nc3N)cc2OC)cc1,1.46
21,CS(=O)(=O)Nc1ccc(N/C=C2\C(=O)Nc3ccccc32)cc1,1.04
22,CC1=C(C(=O)Nc2ccc3[nH]ncc3c2)C(c2ccc(Cl)c(Cl)c2)CC(=O)N1 (stereo not drawn),0.22
23,COc1cc2ncn(-c3cc(O[C@@H](C)c4ccccc4Cl)c(C(N)=O)s3)c2cc1OC,7.05
24,NS(=O)(=O)c1cccc(-c2ccc3c(NC(=O)C4CC4)n[nH]c3c2)c1,-1.77
25,Nc1ncnc2occ(-c3ccc(NC(=O)Nc4cccc(C(F)(F)F)c4)cc3)c12,15.8
26,CS(=O)(=O)CCNCc1ccc(-c2ccc3ncnc(Nc4ccc(OCc5cccc(F)c5)c(C(F)(F)F)c4)c3c2)o1,3.18
